Values without a mark were called inactive.
Tests used:
Assay in all cases: log2 ratio of Biotin-Ahx-Ub-VS probe labelling (fragment/DMSO); higher = less target engagement (more negative = stronger competition), active = hit call of the paper (q ≤ 0.05, log2 ratio ≤ -1)
Settings in all cases: compound concentration: 200 uM; treatment time: 3 h
OTUD6B = biological target: T1, OTUD6B (UniProt Q8N6M0)
T1 sequence (whole entry): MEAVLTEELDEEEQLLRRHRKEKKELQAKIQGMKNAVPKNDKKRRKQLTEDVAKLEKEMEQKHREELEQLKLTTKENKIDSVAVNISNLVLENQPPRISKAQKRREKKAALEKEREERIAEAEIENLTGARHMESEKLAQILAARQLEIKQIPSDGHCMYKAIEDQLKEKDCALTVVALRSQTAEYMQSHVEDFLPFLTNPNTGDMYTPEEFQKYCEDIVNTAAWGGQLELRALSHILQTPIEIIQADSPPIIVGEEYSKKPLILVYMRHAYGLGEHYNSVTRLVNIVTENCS
Method in brief: (§1)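 Using Biotin-Ahx-Ub-VS at 0.5 µM final for 1 h, DUBs were labelled in HEK293T lysate (495 µg per sample) that had first been treated in triplicate with fragment at 200 µM or vehicle for 3 h. NeutrAvidin enrichment, LysC and trypsin digestion and diaPASEF LC-MS/MS followed. Spectronaut label-free quantities were global-median-normalised. Values are average log2 fragment/vehicle ratios by unpaired t-test, using proteins with ≥2 unique peptides.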

OTUD7B = biological target: T2, OTUD7B (UniProt Q6GQQ9)
T2 sequence (whole entry): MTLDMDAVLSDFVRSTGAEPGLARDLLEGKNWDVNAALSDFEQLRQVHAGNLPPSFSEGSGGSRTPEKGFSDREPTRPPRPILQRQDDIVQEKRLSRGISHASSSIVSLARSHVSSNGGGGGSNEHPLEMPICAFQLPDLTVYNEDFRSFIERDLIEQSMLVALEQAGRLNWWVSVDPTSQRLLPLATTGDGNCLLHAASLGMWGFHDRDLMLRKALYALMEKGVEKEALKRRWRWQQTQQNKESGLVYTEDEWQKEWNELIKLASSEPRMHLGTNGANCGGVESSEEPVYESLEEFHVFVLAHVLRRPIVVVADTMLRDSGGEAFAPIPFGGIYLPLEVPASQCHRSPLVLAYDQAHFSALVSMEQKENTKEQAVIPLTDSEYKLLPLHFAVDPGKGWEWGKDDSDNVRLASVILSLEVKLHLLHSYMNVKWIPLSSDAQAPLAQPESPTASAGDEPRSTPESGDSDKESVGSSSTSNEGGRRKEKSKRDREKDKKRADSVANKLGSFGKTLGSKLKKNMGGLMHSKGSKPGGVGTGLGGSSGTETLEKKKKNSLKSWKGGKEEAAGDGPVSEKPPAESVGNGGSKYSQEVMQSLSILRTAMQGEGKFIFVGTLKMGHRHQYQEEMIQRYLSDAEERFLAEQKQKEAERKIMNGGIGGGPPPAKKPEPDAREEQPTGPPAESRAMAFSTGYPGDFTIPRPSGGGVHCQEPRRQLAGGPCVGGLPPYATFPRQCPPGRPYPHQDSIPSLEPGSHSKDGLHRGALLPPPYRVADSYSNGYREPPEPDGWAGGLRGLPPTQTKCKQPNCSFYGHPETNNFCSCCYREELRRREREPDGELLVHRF
Method in brief: as §1

PRPF8 = PRPF8 (UniProt Q6P2Q9)
Method in brief: as §1

PSMD7 = biological target: T3, PSMD7 (UniProt P51665)
T3 sequence (whole entry): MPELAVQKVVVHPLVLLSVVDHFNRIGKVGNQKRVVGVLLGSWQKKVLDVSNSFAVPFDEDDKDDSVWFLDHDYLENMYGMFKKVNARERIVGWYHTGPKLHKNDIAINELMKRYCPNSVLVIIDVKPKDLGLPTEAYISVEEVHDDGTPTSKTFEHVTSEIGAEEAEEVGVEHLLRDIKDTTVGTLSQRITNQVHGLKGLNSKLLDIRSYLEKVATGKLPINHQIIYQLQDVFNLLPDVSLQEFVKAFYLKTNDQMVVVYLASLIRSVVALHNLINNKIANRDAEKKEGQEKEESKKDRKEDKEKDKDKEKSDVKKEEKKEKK
Method in brief: as §1

UCHL1 = UCHL1 (UniProt P09936)
Chain of UCHL1 (P09936 whole entry, looked up): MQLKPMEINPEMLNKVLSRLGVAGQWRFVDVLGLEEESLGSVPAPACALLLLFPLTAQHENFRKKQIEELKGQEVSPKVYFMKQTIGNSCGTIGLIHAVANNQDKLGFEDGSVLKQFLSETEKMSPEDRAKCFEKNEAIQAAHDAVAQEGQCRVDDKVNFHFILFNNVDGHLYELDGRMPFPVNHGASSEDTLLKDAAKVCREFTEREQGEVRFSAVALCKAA
Method in brief: as §1

UCHL3 = biological target: T4, UCHL3 (UniProt P15374)
T4 sequence (whole entry): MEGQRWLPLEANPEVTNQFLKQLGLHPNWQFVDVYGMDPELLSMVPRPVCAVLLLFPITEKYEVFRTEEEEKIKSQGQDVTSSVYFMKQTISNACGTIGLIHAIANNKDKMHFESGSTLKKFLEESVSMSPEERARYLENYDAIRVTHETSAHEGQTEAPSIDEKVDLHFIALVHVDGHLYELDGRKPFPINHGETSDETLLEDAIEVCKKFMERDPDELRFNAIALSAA
Method in brief: as §1

UCHL5 = biological target: T5, UCHL5 (UniProt Q9Y5K5)
T5 sequence (whole entry): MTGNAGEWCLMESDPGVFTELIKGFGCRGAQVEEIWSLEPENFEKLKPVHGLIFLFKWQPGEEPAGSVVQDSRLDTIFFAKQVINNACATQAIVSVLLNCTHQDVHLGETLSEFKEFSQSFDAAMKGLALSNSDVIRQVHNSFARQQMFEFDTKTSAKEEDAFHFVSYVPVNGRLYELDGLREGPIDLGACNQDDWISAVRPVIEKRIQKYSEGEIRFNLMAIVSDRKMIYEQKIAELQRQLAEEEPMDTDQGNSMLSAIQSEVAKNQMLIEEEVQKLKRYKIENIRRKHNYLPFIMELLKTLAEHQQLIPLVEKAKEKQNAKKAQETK
Method in brief: as §1

USP10 = USP10 (UniProt Q14694)
Chain of USP10 (Q14694 whole entry): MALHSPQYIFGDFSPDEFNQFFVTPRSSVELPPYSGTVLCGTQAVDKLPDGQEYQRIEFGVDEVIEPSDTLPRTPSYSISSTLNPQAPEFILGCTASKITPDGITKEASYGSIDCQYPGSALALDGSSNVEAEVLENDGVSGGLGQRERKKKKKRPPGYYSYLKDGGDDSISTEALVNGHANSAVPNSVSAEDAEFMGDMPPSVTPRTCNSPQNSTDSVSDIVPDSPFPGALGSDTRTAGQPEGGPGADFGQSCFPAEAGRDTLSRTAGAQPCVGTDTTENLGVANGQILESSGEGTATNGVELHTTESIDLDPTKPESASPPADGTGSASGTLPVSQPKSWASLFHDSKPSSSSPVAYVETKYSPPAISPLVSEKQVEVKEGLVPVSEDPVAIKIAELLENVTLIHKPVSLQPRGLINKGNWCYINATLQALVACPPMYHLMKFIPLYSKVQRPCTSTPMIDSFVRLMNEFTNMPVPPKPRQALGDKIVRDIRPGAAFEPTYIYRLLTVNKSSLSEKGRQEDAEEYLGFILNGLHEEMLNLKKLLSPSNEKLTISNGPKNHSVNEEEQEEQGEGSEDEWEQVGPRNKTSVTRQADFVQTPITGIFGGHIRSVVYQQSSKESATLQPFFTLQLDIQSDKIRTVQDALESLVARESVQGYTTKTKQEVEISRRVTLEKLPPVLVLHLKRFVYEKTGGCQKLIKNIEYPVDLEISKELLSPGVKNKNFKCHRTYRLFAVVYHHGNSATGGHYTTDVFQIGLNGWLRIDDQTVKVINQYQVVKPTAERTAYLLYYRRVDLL
Method in brief: as §1

USP15 = biological target: T6, USP15 (UniProt Q9Y4E8)
T6 sequence (whole entry): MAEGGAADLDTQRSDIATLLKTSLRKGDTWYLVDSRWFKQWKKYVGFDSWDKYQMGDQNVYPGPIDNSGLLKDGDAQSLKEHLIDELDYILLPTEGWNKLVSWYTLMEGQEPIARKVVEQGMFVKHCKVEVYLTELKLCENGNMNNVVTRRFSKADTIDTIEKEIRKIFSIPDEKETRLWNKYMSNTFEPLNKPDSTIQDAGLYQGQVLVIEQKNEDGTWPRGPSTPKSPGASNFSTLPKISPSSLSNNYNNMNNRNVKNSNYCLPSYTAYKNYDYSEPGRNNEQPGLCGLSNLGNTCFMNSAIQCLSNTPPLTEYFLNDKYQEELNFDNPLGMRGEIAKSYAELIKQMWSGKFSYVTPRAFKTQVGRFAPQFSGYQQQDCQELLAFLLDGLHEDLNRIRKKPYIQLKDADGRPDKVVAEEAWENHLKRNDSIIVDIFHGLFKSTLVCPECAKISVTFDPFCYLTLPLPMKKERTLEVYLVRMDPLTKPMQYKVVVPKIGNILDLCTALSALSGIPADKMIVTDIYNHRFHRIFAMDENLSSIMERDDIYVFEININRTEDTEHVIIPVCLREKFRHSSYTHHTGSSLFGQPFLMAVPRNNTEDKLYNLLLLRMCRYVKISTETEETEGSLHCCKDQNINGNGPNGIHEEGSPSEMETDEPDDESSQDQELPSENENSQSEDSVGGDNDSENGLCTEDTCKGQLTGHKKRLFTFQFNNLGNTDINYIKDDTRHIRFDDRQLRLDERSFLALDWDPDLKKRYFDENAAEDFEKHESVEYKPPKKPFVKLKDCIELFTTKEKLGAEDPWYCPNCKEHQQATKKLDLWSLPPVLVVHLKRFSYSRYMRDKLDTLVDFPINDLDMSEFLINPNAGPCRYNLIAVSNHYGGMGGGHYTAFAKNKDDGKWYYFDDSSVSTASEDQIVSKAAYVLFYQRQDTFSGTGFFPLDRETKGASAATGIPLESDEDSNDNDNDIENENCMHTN
Method in brief: as §1

USP16 = USP16 (UniProt Q9Y5T5)
Chain of USP16 (Q9Y5T5 whole entry, looked up): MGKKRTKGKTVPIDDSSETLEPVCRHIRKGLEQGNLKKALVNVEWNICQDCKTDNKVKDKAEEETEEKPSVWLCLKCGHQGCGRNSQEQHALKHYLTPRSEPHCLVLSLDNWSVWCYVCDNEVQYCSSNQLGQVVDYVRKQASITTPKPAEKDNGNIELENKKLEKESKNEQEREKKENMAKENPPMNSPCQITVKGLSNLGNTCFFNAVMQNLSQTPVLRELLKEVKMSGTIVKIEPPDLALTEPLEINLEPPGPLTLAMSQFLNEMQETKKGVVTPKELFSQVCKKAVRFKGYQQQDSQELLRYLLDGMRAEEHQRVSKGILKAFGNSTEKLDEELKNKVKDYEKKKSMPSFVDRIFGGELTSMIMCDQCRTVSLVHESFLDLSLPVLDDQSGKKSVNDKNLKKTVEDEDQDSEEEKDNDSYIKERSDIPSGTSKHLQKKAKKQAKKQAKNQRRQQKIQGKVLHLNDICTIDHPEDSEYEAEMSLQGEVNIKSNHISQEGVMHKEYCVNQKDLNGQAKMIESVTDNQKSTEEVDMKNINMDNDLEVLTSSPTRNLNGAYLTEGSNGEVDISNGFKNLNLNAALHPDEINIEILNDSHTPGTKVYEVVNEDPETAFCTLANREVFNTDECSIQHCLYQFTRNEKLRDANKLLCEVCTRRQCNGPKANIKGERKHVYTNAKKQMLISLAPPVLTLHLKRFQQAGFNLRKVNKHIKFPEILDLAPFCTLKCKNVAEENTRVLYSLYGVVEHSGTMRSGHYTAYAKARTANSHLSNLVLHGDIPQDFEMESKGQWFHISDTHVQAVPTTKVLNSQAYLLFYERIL
Method in brief: as §1

SMILES: O=C(CCl)N1CCCN(C(=O)c2ccc(Cl)cc2)CC1
- log2 ratio of Biotin-Ahx-Ub-VS probe labelling (OTUD6B): -0.316
- log2 ratio of Biotin-Ahx-Ub-VS probe labelling (OTUD7B): -0.767
- log2 ratio of Biotin-Ahx-Ub-VS probe labelling (PRPF8): 0.0935
- log2 ratio of Biotin-Ahx-Ub-VS probe labelling (PSMD7): -0.253
- log2 ratio of Biotin-Ahx-Ub-VS probe labelling (UCHL1): -1.68 (active)
- log2 ratio of Biotin-Ahx-Ub-VS probe labelling (UCHL3): 0.267
- log2 ratio of Biotin-Ahx-Ub-VS probe labelling (UCHL5): -0.389
- log2 ratio of Biotin-Ahx-Ub-VS probe labelling (USP10): 0.0223
- log2 ratio of Biotin-Ahx-Ub-VS probe labelling (USP15): -0.429
- log2 ratio of Biotin-Ahx-Ub-VS probe labelling (USP16): -0.13

Source: the supplement of paper PMC11732987, “Enantioselective OTUD7B fragment discovery through chemoproteomics screening and high-throughput optimisation” (Communications Chemistry, 2025)
